Results as given in paper PMC4336329 (PLoS ONE, 2015).
Screen size: about 310,000 compounds; about 14,000 (4.5%) showed an effect of 50% or more. Effects have a minus sign here. Shown is part of a subset that was picked to be rich in strong results.

Target: human ether-à-go-go-related gene (hERG) potassium channel (human, UniProt Q12809)
Test: primary screen, population patch clamp on CHO cells stably expressing hERG; higher = less effect of the substance
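Also: peak tail current of the secondary pulse compared with the same well before compound.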

Sequence of human ether-à-go-go-related gene (hERG) potassium channel (Q12809 whole entry, looked up): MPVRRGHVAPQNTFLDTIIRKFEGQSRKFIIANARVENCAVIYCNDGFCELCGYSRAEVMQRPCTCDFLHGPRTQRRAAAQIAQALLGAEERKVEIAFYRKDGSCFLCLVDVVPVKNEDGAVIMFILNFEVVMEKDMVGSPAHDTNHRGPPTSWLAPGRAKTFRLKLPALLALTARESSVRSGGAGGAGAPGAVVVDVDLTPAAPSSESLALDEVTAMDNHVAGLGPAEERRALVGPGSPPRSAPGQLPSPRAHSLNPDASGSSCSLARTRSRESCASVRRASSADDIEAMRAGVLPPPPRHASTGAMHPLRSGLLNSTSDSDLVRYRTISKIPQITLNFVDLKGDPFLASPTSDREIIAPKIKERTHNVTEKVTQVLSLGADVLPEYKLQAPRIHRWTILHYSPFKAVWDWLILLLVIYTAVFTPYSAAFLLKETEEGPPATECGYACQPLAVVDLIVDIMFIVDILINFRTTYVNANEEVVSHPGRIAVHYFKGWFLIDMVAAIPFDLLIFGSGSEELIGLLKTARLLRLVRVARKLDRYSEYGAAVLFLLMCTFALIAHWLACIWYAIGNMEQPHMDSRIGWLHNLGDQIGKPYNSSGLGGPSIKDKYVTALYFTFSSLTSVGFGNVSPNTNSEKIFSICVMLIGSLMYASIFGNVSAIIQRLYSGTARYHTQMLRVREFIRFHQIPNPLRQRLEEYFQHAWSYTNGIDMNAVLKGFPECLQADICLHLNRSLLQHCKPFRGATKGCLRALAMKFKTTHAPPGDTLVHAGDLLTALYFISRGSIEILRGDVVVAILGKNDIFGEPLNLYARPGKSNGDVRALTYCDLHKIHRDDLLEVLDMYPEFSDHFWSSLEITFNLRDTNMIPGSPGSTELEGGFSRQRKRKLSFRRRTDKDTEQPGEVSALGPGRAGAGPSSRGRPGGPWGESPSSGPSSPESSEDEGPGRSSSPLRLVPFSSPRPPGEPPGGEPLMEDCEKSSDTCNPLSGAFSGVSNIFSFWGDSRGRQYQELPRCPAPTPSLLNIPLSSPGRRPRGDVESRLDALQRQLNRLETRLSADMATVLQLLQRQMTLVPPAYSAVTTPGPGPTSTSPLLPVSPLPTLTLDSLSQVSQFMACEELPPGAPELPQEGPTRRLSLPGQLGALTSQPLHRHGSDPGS

Row | Structure (SMILES) | hERG current change (%, negative = inhibition) at 10uM [%]
1 | CN1CCN(c2ccc(NC(=O)c3cccc(OCc4ccccc4)c3)cc2)CC1 | -8.95
2 | CCOc1nc(N2CCCCC2)nc(-n2cc(-c3ccccc3)nn2)n1 | 8.93
3 | COc1ccc(-n2nnnc2/C(=C/N(C)C)C(=O)c2ccccc2)cc1 | -4.92
4 | COc1cc(CN2CCN(CCc3ccccc3)C(CCO)C2)cc(OC)c1 (stereo not drawn) | -63.5
5 | O=c1cccccc1NCc1ccccc1 | -17.3
6 | CN1CCN(C2=Cc3ccccc3Sc3cc(F)c(Cl)cc32)CC1.O=C(O)/C=C\C(=O)O | -12.4
7 | CCOC(=O)C1=C(N)Oc2ccc3ccccc3c2C1c1cccnc1 (stereo not drawn) | 0.98
8 | COc1cc(OC)cc(-c2cc3nc(C)c(CCC(=O)NCc4ccccc4)c(C)n3n2)c1 | -33.8
9 | CC(=O)c1ccc(-c2nnc(CCC(=O)N(C)Cc3cccc4cnccc34)o2)s1 | -81.4
10 | COc1ccc(-c2cc3nc(C)c(CCC(=O)N4CCN(c5ccccn5)CC4)c(C)n3n2)c(OC)c1 | -36
11 | CC(C)COc1ccc(C(=O)OCCN2CCOCC2)c(O)c1.Cl | -25.2
12 | Cc1ccc(C(=O)NNC(=O)CSc2nnc(-c3ccncc3)n2-c2ccc(C)cc2)cc1 | -51.4
13 | C=CCn1c(SCC(=O)C(C)(C)C)nnc1-c1cccs1 | -14.3
14 | CN(C)c1ccc(-c2nc3cc(N)ccc3o2)cc1 | 6.31
15 | O=C(O)C(=O)O.O=C(c1ccccc1)N1CCN(C2CCCCCC2)CC1 | -28.8
16 | Cc1cccc(CN2CCc3c([nH]c4ccccc34)C2CC(C)C)n1 (stereo not drawn) | -3.98
17 | CCn1ccnc1CN1CCCC(C(=O)c2ccc(SC)cc2)C1 (stereo not drawn) | -58.3
18 | C=CCOC(=O)C1=C[C@@H](c2ccc(Br)cc2)[C@H](CCCO)[C@@H](OCC)O1 | -22.6
19 | CC(Oc1ccc2ccc(=O)oc2c1)C(=O)NC1CCN(Cc2ccccc2)CC1 (stereo not drawn) | -75
20 | O=C(CN(CC(=O)N1CCOCC1)S(=O)(=O)c1ccc(Br)s1)N1CCOCC1 | 12.8
21 | CCC1CCCCN1Cc1nc(Cc2ccccc2Cl)no1 (stereo not drawn) | -10.4

Row | Structure (SMILES) | hERG current change (%, negative = inhibition) at 10uM [%]
22 | CCOC(=O)CCSc1nc2c(c(C(F)(F)F)c1C#N)CCC2 | 3.58
23 | Cc1ccc(S(=O)(=O)N(C)C)cc1NC(=O)COC(=O)CNC(=O)c1cccs1 | 14.5
24 | CCOC(=O)N1CCC(N2Cc3cccc(C(=O)N4CCN(c5cccc(Cl)c5)CC4)c3C2=O)CC1 | -63.7
25 | CCOC(=O)c1nn(-c2ccc(Cl)cc2)c(=O)c(C#N)c1C | 5.94
26 | Cc1ccc2cc(NC(=O)c3cccc(F)c3)ccc2n1 | 0.701
27 | CC1(OC(=O)CCc2ccccc2)C(=O)C=C2C=C(c3ccc(C#N)cc3)N(C3CC3)C=C2C1=O (stereo not drawn) | -51.7
28 | O=P(C1=C(N2CCOCC2)/C(=C\c2ccccc2)CC1)(N1CCOCC1)N1CCOCC1 | -25.3
29 | CCCCN(CCCC)CCNC(=O)c1cn(CC)c2ccc(S(=O)(=O)N(C)C3CCCCC3)cc2c1=O | -82.5
30 | COc1ccccc1-n1nnnc1SCC(=O)NCC1(N2CCOCC2)CCCCC1 | -39.8
31 | C=CCn1c(SCC(N)=O)nc2nc3c(cc2c1=O)COC(C)(C)C3 | 4.77
32 | CCCCS(=O)CC(CS(=O)CCCC)OC(=O)c1ccccc1 (stereo not drawn) | -35.2
33 | O=C(C(Cl)Cl)N1CCN(Cc2ccccc2)CC1 | -4.72
34 | COCc1c(C#N)c(NCc2cc(OC)c(OC)c(OC)c2)nc(C)c1[N+](=O)[O-] | -12.2
35 | O=C(c1ccccc1)N1CCC(O)(c2ccc3c(c2)OCO3)CC1 | -12.4
36 | COc1ccc(Cn2c(C)c(C)c(C#N)c2NC(=O)Nc2ccc(F)cc2)cc1 | -3.49
37 | Cc1ccc(-n2nc3c(=O)n(CCCC(=O)NCc4cccc(F)c4)nc(C)c3c2C)cc1 | -21.7
38 | COc1ccc(NC(=O)CCc2nnc3ccc(NCc4ccco4)nn23)cc1 | 1.15
39 | CCCCN(CC)CCCNC(=S)Nc1ccc2nc3n(c(=O)c2c1)CCCCC3 | -11.9
40 | Cc1nc2ncnn2c(N2CCN(c3cccc(C(F)(F)F)c3)CC2)c1C | -64.1
41 | COC(=O)c1cc(C(=O)N2CCN(c3ccccc3OC)CC2)cc([N+](=O)[O-])c1 | -34.7
42 | CC(=O)Nc1cccc(NC(=O)CSc2ccc(-c3ccco3)nn2)c1 | 0.763
